Mcl1-Bid inh: disrupts binding of human Mcl-1 to Bid peptide; 220,000 tested, 0.97% active; TR-FRET Mcl-1/Bid-Dy647 peptide binding, 1536-well; Q07820; inhibition, % at 21.7 µM;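 active means compounds that cut the binding signal by more than half at the single screening dose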;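 further: His-tagged Mcl-1 with europium anti-His antibody binding Bid BH3 peptide; 0% = Mcl-1 plus peptide wells and 100% = peptide-only wells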
Target sequence (Q07820 whole entry, looked up): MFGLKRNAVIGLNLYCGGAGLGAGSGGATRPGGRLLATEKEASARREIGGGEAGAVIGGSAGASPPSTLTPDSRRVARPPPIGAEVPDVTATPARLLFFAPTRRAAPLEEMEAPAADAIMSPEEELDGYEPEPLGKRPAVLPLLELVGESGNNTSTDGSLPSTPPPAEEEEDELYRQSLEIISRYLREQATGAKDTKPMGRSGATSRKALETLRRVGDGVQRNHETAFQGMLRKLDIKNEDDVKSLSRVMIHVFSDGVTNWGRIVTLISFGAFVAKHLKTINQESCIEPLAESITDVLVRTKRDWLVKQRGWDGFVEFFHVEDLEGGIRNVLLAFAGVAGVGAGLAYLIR
Bim-Mcl-1: inhibitors of Bim-Mcl-1 interaction, human; 190,000 tested, 0.1% active; Q07820; Bead-based flow cytometry, Bim peptide-Mcl-1 binding; inhibition, % at 10 µM; in the data active means inhibition above about 40%;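 further: 0% = no compound tracer wells and 100% = peptide blocker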
Mcl1 Noxa PPI: disrupts binding of human Mcl-1 to Noxa peptide; Q07820; TR-FRET Mcl-1/Noxa peptide binding, 2 h; inhibition, % at 21.7 µM; 220,000 tested, 1.5% active;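 active means compounds that cut the protein-peptide binding signal by more than 50% relative to plate controls in a single-dose test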;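 further: His-tagged Mcl-1 with rhodamine Noxa BH3 peptide and terbium anti-His antibody; 0% = Mcl-1 plus Noxa peptide wells and 100% = peptide-only wells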
14-3-3 Bad PPI: disrupts binding of bovine 14-3-3 zeta to phospho-Bad peptide | TR-FRET 14-3-3zeta/Dy647-pBad peptide displacement, 1 h | inhibition, % at 21.7 µM | 220,000 tested, 0.71% active | AID 781;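 active means inhibition above about 70%, limit read from the data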;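 further: 0% = full 14-3-3 plus peptide FRET controls and 100% = background without 14-3-3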
Target sequence (P63103 whole entry, looked up): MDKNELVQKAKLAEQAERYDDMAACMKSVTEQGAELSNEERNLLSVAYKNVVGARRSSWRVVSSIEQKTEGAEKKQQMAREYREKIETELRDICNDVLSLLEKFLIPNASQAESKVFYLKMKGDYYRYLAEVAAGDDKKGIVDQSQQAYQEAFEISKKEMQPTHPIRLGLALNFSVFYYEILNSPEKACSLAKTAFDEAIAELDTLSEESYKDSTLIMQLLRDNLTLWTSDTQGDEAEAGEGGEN
Arbovirus anti: blocks arbovirus infection; arbovirus infection cell-based antiviral screen; inhibition, % at 10 µM; 200,000 tested, 0.37% active; in the data active means inhibition above about 30%
Active calls of the source: *; x = not tested or not shown; [ ] = remark or other dose. Most compounds without a hit are left out; they make up all but 3% or so of the library.

SMILES	Mcl1-Bid inh	Bim-Mcl-1	Mcl1 Noxa PPI	14-3-3 Bad PPI	Arbovirus anti
NC1=NC(=O)/C(=C\c2ccco2)S1	-68.9	x	56.9*	21.4	x
CCOc1ncccc1C(=O)N1CCN(c2cc(Cl)ccc2C)CC1	-30.6	0.0	7.8	-9.9	-12.3
CCOc1ccc(Nc2nc(CC(=O)OC)cc(=O)[nH]2)cc1	-12.6	0.0	-9.4	89.4*	2.6
CCOC(=O)CSc1nc2c(sc(=S)n2-c2ccccc2)c(=O)[nH]1	10.6	-7.0	17.6	8.0	22.4
CCOC(=O)Cc1csc(NC(=O)Cc2ccc(Cl)cc2)n1	55.1*	x	2.3	-8.1	x
O=C(Nc1ccc(F)cc1)Nc1csc2ccccc12	-25.1	x	18.8	0.1	x
CC(=O)Oc1cc2c3c(c1)/C(=C1/SC(=S)NC1=O)C(=O)N3C(C)(C)C=C2C	-41.1	x	51.0*	-5.6	x
O=S1(=O)CCN(Cc2ccc(Cl)c(Cl)c2)CC1	-17.4	-1.0	7.7	-12.8	3.7
CC1CCN(C2(O)C(=O)Nc3ccc(Br)cc32)CC1 (centres undefined)	-16.4	93.0*	-0.7	82.6*	-7.0
O=C1c2ccccc2C(Nc2ccc(S(=O)(=O)N3CCOCC3)cc2)N1c1cccnc1 (centres undefined)	-9.2	-2.0	-2.5	-0.5	0.6
O=C(/C=C/c1ccc2c(c1)OCO2)Nc1nc2ccc(F)cc2s1	61.1*	x	70.8*	27.4	x
Cc1ccccc1NC(=O)Cn1nnc2sc3c(c2c1=O)CC(C)(C)OC3	-4.8	x	5.8	3.7	x
O=C(CN1CCN(c2ccc(O)cc2)CC1)Nc1cc([N+](=O)[O-])ccc1Cl	-2.5	2.0	99.0*	48.9	-3.8
CCCCCCCSc1nnc(N)s1	16.2	x	9.3	-4.5	x
CC(=O)NCC1=C(NC(C)=O)C2CC1C(C)(C)C2C (centres undefined)	-22.9	0.0	-5.0	11.4	31.0*
CCN(CCNC(=O)C1CCCN(Cc2nc(-c3ccc(OC)cc3)oc2C)C1)c1ccccc1 (centres undefined)	-69.2	0.0	12.5	85.9*	-24.9
C/C(=N\NC(=O)COc1ccc(C#N)cc1)c1ccccc1OC(F)F	-13.1	49.0*	-0.8	9.1	0.3
Cc1nnc2n1NC(c1ccc(Cl)cc1)C(C(=O)N1CCC(C)CC1)S2 (centres undefined)	-30.9	0.0	2.1	-11.1	4.4
COc1ccc(Br)cc1CN(C)CC(=O)Nc1c(Cl)cccc1Cl	-34.3	-3.0	-0.5	1.3	30.4*
COc1ccc(Cc2nnc(NC(=O)Cc3cccs3)s2)cc1OC	75.8*	0.0	96.4*	63.0	8.5
CC(C)(C)c1ccc(NC(=O)Cn2cnc3cc([N+](=O)[O-])ccc3c2=O)cc1	-23.3	0.0	18.8	-14.2	4.8
COCCCNc1nc(-c2ccncc2)nc2ccccc12	-26.2	-1.0	-2.2	10.0	32.6*
CCOC(=O)/C(C#N)=N/Nc1ccc(S(=O)(=O)N2CCc3ccccc32)cc1	-31.8	0.0	15.4	-21.2	26.4
COc1ccc(O)c(/C=N/NC(=S)Nc2cccc(S(=O)(=O)N(C)C)c2)c1	-69.2	-3.0	33.7	2.5	-34.1
O=S(=O)(Cc1ccccc1)NCC1CCCN(Cc2ccc3nonc3c2)C1 (centres undefined)	-27.8	-10.0	-4.4	-2.7	-5.7
SMILES	Mcl1-Bid inh	Bim-Mcl-1	Mcl1 Noxa PPI	14-3-3 Bad PPI	Arbovirus anti
COc1ccc(NS(=O)(=O)c2cccc(C(=O)N/N=C/c3ccc4c(c3)OCCO4)c2)cc1	64.8*	-1.0	31.8	7.4	-9.8
O=C(c1cnc(Cl)c(Cl)c1)N1CCC(Cc2ccccc2)CC1	3.9	1.0	51.1*	0.5	8.3
COCCCNC(=S)Nc1cccc(S(=O)(=O)NC2=NCCC2)c1	-25.9	-3.0	9.5	0.6	4.7
CCc1c(C(=O)Nc2cc(C)ccc2OC)[nH]c(C)c1C(C)=O	95.8*	2.0	5.5	-4.5	-1.0
CCO[C@@H]1OC(C(=O)N2CCOCC2)=C[C@H](c2ccc(C(F)(F)F)cc2)[C@H]1CCCO	-0.6	2.0	3.5	-0.8	-0.8
O=C(NCc1ccncc1)/C(=C/c1cccc([N+](=O)[O-])c1)NC(=O)c1ccccc1	-5.5	x	-11.7	-11.1	x
CCOCCCNC(=O)C1c2ccccc2C(=O)N2CCc3ccccc3C12 (centres undefined)	-6.3	-3.0	0.8	-18.8	5.4
CC(=O)NC1(C(F)(F)F)C(=O)Nc2c1c(=O)[nH]c(=O)n2Cc1ccco1 (centres undefined)	-8.7	-1.0	-5.8	28.6	7.4
CC(=O)NC1C(=O)N=C(SC(C)C(=O)Nc2cccc(Cl)c2)NC1=O (centres undefined)	-25.7	0.0	19.1	87.4*	3.4
c1ccc(Nc2cccc(Nc3ccccc3)n2)cc1	-21.1	32.0	71.5*	-6.4	-7.7
CCc1ccc(NC(=O)COc2ccc(/C=C(/C#N)c3nc4ccccc4[nH]3)cc2OC)cc1	55.7*	-13.0	34.3	58.8	8.6
Cc1ccc(C(=O)/C=C/c2ccc3c(c2)OCCO3)c(O)c1	7.8	x	-3.6	0.5	x
COc1ccc(CCN=C(N)NS(=O)(=O)c2ccc(C)cc2)cc1OC	-0.1	0.0	55.4*	-2.9	-4.0
CN1CCN(c2cc3c(c4c2[nH]c2ccccc24)C(=O)CC(C)(C)C3)CC1	-13.2	1.0	54.3*	4.0	-27.3
CN(C)c1nc(Nc2ccccc2)nc(N(C)C)n1	13.1	0.0	11.7	80.1*	-8.6
Cc1ccc2cc(CCNC(=O)c3cccs3)c(=O)[nH]c2c1	10.5	-2.0	18.9	7.0	-3.1
N#Cc1c(N)sc(=S)c2c1CCN(Cc1ccccc1)C2	-1.2	3.0	71.0*	19.7	-15.8
O=C(/C=C/c1ccc(F)cc1)NCC1(c2ccccc2)CCOCC1	8.3	1.0	2.1	-1.4	5.9
O=C(Cc1ccc(F)cc1)N/N=C/c1ccc(-c2ccc(Cl)c(C(=O)O)c2)o1	-0.2	-1.0	22.6	4.0	12.8
O=C(COc1ccc(Cl)cc1Cl)NC(=O)N1CCCCC1	-9.5	0.0	x	-0.3	3.6
O=C(/C=C/c1ccco1)Nc1ccccc1C(=O)O	-56.4	2.0	52.2*	34.0	25.6
CCOc1ccc(N2C(=O)C3CCCN3C2=O)cc1 (centres undefined)	-17.2	0.0	-11.4	2.0	3.8
Cc1cccc2c1-c1sc(C(=O)Nc3nccs3)cc1CO2	-9.4	15.0	22.1	-1.0	82.4*
COc1cc(NC(=O)c2ccccc2)c(OC)cc1NC(=O)Cc1cccs1	-108.0	0.0	61.5*	0.8	-10.7
COc1ccc(NC(=O)Cc2cccs2)c(OC)c1	-11.8	-7.0	19.6	6.7	-12.1
Cn1c2ccccc2c2cnn(CC(=O)Nc3ccccc3Br)c(=O)c21	49.1	x	-82.6	73.6*	x
Cc1cc(C(=O)NC2CCCc3ccccc32)no1 (centres undefined)	-6.5	46.0*	14.4	-8.5	-0.2
CC(C)CNS(=O)(=O)c1ccc(CCC(=O)Nc2ccc3c(c2)OCCO3)cc1	-2.1	0.0	-0.8	-2.1	0.0
